About 83,000 compounds went through this panel and 20% of them were active in at least one assay; those are over-represented in the sample as a whole.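 Values shown are percent growth following 48 h exposure of cells in 96-well plates to a single concentration of compound; below 10 was considered active.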 Activity calls are given as the source filed them.

The values below come from PubChem BioAssay (NCI).

This assay relates to MDA-MB-468 breast. Put plainly: NCI-60 one-dose screen, 48 h (100 = growth as untreated, 0 = no growth, -100 = all killed). The following applies: 10 µM unless noted.
As to `O=C(/C(=C/c1cccc([N+](=O)[O-])c1)c1ccccc1)c1ccccc1`, the growth is 38.2% (inactive).
For `O=C(/C=C/c1ccc(Cl)cc1)c1cccc(OCCCOc2cccc(C(=O)/C=C/c3ccc(Cl)cc3)c2)c1`, the growth was 92.9% (inactive).
On to `COc1cc(/C=C\c2cc(OC)c(OC)c(OC)c2)cc(NS(=O)(=O)c2ccc(Cl)cc2)c1OC`, for which the growth was 19.1% (inactive).
The same measure for `CC1(C)N=C(N)N=C(N)N1c1cccc(CCc2ccccc2)c1`: 16.6% (inactive); for `COc1cc(-c2nc(SCCC(C)C)nc(Nc3ccc(S(N)(=O)=O)cc3)c2C#N)cc(OC)c1OC`: 42.8% (inactive); for `O=CN1N=C(c2ccc(Cl)cc2)CC1c1cccc(Nc2ccnc3cc(C(F)(F)F)ccc23)c1` (stereo not given): 32.9% (inactive).
Turning to `CNc1ccc(Nc2cccc(C)c2)c2c1C(=O)c1ccccc1C2=O`, the growth was -13.1% (active).
With `COc1c(CNC(=O)CCl)cc2[nH]c(C)cc2c1CNC(=O)CCl` the figure was 53.4% (inactive).
As to `COc1cc2c3c(n([C@H]4CCOC4)c(=O)c2cc1OC)-c1cc2c(cc1C3=O)OCO2`, the growth was 31.3% (inactive).
For the molecule `CCC(C)[C@H](NC(C)=O)C(=O)N[C@@H](CCCNC(=N)N)C(=O)N[C@@H](CCCCN)C(=O)N[C@@H](CC1CCC(O)CC1)C(=O)NC(C(=O)N[C@@H](CCSC)C(=O)N[C@@H](CCCNC(=N)N)C(=O)N[C@@]1(C)CCC/C=C\CCC[C@@](C)(C(=O)NC(C(=O)N[C@@H](CCC(=O)O)C(=O)N[C@@H](CC(C)C)C(=O)N[C@H](C(=O)N[C@@H](CCC(=O)O)C(N)=O)C(C)C)[C@@H](C)O)NC(=O)[C@H](CCC(N)=O)NC(=O)[C@H](CC(C)C)NC(=O)[C@H](CC(C)C)NC1=O)[C@@H](C)O` (stereo not given in full), the growth was 99.7% (inactive).
